sEH activator – activators of human soluble epoxide hydrolase. P34913. purified human sEH enzymatic activity, activator screen. activation, % at 2 µM. hit rate 0.04% among 91,000. AID 717; in the data active means activation above about 37%
Target sequence (P34913 whole entry, looked up): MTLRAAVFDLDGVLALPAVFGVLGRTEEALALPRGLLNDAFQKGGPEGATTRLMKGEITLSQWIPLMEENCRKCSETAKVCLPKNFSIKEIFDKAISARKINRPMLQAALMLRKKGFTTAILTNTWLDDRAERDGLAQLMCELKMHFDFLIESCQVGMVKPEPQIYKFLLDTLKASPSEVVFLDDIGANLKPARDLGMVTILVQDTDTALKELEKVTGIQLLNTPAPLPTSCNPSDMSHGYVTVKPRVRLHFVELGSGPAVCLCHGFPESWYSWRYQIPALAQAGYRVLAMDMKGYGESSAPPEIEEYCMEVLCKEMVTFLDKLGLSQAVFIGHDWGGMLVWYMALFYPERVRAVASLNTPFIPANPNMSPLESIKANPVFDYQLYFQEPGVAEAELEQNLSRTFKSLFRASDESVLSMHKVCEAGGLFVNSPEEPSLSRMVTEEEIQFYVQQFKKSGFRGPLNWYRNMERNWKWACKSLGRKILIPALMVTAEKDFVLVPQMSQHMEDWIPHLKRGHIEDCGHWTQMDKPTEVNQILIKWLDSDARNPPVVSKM
sEH inh – soluble epoxide hydrolase (human) inhibition; hit rate 0.34% among 91,000; P34913; recombinant human sEH enzymatic activity assay; inhibition, % at 2 µM; in the data active means inhibition above about 80%
HUVEC tox IL1B – toxic to HUVEC cells under IL-1B stimulation; HUVEC cell count loss, Hoechst imaging, IL-1B stimulated; cell count reduction, % at 2 µM; hit rate 0.41% among 94,000;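 active means cell count reduction more than 3 SD above the screen-wide mean, cut at about 70% in these data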;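 further: normalized per plate to untreated control cells as the no-loss baseline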
IL1B NFkB inh – blocks IL-1B driven NFkB nuclear translocation in HUVEC cells. HUVEC IL-1B NFkB p65 nuclear translocation imaging. inhibition, % at 2 µM. hit rate 0.43% among 94,000. AID 796;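 active means inhibition above about 30% together with a positive call from visual inspection of the well image, limit read from the data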;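 further: nuclear over cytoplasmic p65 intensity ratio measured by imaging; 0% = IL-1B stimulated DMSO wells and 100% = unstimulated DMSO wells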
NFkB transloc pot – enhances IL-1B driven NFkB nuclear translocation. HUVEC IL-1B NFkB p65 nuclear translocation imaging. activation, % at 2 µM. hit rate 0.3% among 94,000;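 active means activation above 40%, about the mean plus 3 SD, also judged a hit on visual image review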;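 further: percent activation is computed from the nuclear over cytoplasmic p65 intensity ratio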
Numbers without * were called inactive; u = inconclusive; x = not tested or not shown. Compounds with a hit are over-represented: about 1.1% of the library has one in this group of screens.

SMILES	sEH activator	sEH inh	HUVEC tox IL1B	IL1B NFkB inh	NFkB transloc pot
C=CCSc1nnc(-c2cc3c(s2)-c2ccccc2CC3)o1	13	-10	-41	-15	15
Cc1ccc(NC(=S)NCCN2CCOCC2)cc1C	38*	-35	2	11	-4
CC(C)CNC(=S)NC1CC2CCCC(C1)N2Cc1cccs1 (centres undefined)	-48	49	-14	-40	40
CN(CC(=O)O/N=C(\N)c1ccc([N+](=O)[O-])cc1)S(=O)(=O)c1ccccc1	4	-6	-10	-50	50*
CCOC(=O)c1sc2cc([N+](=O)[O-])cc(SCC(=O)OC)c2c1N	-1	0	9	-51	51*
O=C(NCCCn1ccnc1)C(Cc1ccc([N+](=O)[O-])cc1)N1C(=O)c2ccccc2C1=O (centres undefined)	12	-6	48	-7	7
Clc1ccc(OCCCNCc2ccccc2)c(Br)c1	-5	3	-16	40*	-40
COc1ccc(-c2noc(CSc3nc4ccccc4c(=O)n3-c3ccc(C)cc3)n2)cc1	15	-16	3	4	-4
CCN(C(=O)c1cc2ccccc2oc1=O)c1ccccc1	-2	4	4	10	-10
CC(C)(Cl)C1Cc2cc3ccc(=O)oc3cc2O1 (centres undefined)	-5	7	-13	6	-6
COc1ccccc1CN1CC(C(=O)N2CCN(c3ccc(F)cc3)CC2)CC1=O (centres undefined)	6	-3	-10	-41	41*
O=C(c1cc2ccccc2oc1=O)N(Cc1cccs1)Cc1ccccc1Cl	5	-9	94*	-3	3
CCC(=O)N1CCc2cc(S(=O)(=O)N3CCN(C(=O)c4ccco4)CC3)ccc21	-8	7	-47	-16	16
Cc1ccc(S(=O)(=O)Cn2nnnc2C(C)N2CCN(C(=O)c3ccco3)CC2)cc1 (centres undefined)	6	-7	14	-2	1
CC(NC(=O)c1ccccc1Cl)C(=O)O (centres undefined)	2	-5	5	-67	67*
CCCCOC(=O)Nc1ccc(C(=O)OC)cc1	18	-19	-10	-2	2
CCc1ccc(C(=O)/C=C/c2ccc([N+](=O)[O-])o2)cc1	18	-19	-18	44*	-44
CS(=O)(=O)N1CCC(C(=O)Nc2ccc(Cl)c(C(F)(F)F)c2)CC1	-41	43	-17	1	-1
COc1ccc(C2OC(=O)c3ccccc3S2)cc1 (centres undefined)	x	x	-38	-8	8
O=S1(=O)C=C(Sc2nc3cc(Cl)ccc3o2)c2ccccc21	15	-16	24	56*	-56
COC(=O)c1cn(CC(=O)NC2CCCCCC2)c2ccccc12	-33	34	29	8	-8
COc1ccccc1-c1cc(C(=O)N/N=C/C=C/c2ccccc2[N+](=O)[O-])c2ccccc2n1	0	4	-2	-42	42*
O=S(=O)(NCCc1ccncc1)c1cc(Br)ccc1F	-1	-2	92*	-8	8
CC12CC(c3ccccc3O1)N(C(=O)c1ccco1)C(=S)N2c1ccc(F)cc1 (centres undefined)	-12	13	x	x	x
NNC(=O)CNC(c1ccccc1)c1cc(Br)ccc1NC(=O)c1ccccc1Br (centres undefined)	-4	7	-54	-3	3
SMILES	sEH activator	sEH inh	HUVEC tox IL1B	IL1B NFkB inh	NFkB transloc pot
COc1ccc(Cl)cc1NC(=O)CN1CCC(n2nnc3cc(F)ccc32)CC1	-9	7	92*	100*	-100
O=C(COC(=O)C1COc2ccccc2O1)Nc1ccc2c(c1)CCC2 (centres undefined)	x	x	4	3	-3
CC(C)CCNC(=O)C(c1cccs1)N(CC1CCCO1)C(=O)Cn1nnc2ccccc21 (centres undefined)	18	-20	91*	99*	-99
C/C=C/Cn1c(SCCCc2ccccc2)nc2c1c(=O)[nH]c(=O)n2C	-3	2	4	-16	16
CCOC(=O)CSc1nc(C)c(C(=O)OCC)s1	-3	5	-15	-4	4
O=C(CSc1ccc(Cl)cc1)Nn1cnnc1	7	-10	18	-5	5
CC(C)C(=O)Nc1nnc(CCN2CCOCC2)s1	3	-3	-5	1	-1
O=C(CSc1nc(-c2ccccc2)cs1)NCc1ccco1	-4	7	-16	50*	-50
COC(=O)c1ccc(Oc2nc(C)cc(Oc3ccccc3)n2)cc1	9	-11	90*	-27	27
COC(=O)CCS(=O)(=O)c1nc(-c2ccccc2)cc(C(F)(F)F)n1	2	-2	-4	37*	-37
Cc1ccc(C2Oc3ccccc3C3=C2C(c2cccs2)n2ncnc2N3)cc1 (centres undefined)	-6	6	88*	7	-7
O=C(NC1(C(F)(F)F)NC(=O)N(c2ccc(F)c(Cl)c2)C1=O)c1ccncc1 (centres undefined)	2	0	88*	-1	-96
CCc1nc(Nc2ccc3c(c2)OCCO3)c2oc3ccccc3c2n1	18	-16	1	6	-6
CCOC(=O)N1CCC(NC(=O)c2cc(C(=O)NC3CCCC3)ccc2CO)CC1	-2	1	40	61*	-61
O=C(CSc1nnc(Cc2cc(=O)[nH]c(=O)[nH]2)n1-c1ccccc1)NCC1CCCO1 (centres undefined)	2	-1	93*	15	-15
Cc1ccc(CSc2nc3ccccc3cc2C=O)cc1	-5	6	73*	36*	-36
CCOC(=O)c1ccc(NC(=O)CC2C(=O)N(c3ccc(F)cc3)C(=O)N2CCC(C)C)cc1 (centres undefined)	0	1	-19	3	-3
Cc1c(C)c2c(C)[nH]nc2oc1=O	-2	2	76*	14	-14
Cc1ccc(NC(=S)NCC2CCCO2)cc1C (centres undefined)	12	-8	91*	11	-11
COc1ccc(CCNC(=O)C2CCN(C(=O)NC3CCCCC3)CC2)cc1	-9	12	-8	39*	-39
CCCn1c(SCC#N)nc2c(c1=O)C1(CCCC1)Cc1ccccc1-2	5	-2	93*	18	-18
COc1cc(C(=O)Nc2cccc3cccnc23)cc(OC)c1OC	2	1	-18	39*	-39
CCOC(=O)c1sc(NC(=O)c2ccc(C)s2)cc1C	-86	87*	-6	-1	1
CCOc1ccc(NC(=O)CSc2nnc(C(C)C)n2CC)cc1	0	3	95*	-57	u
Cn1cc([N+](=O)[O-])c(C(=O)Nc2ccn(Cc3c(F)c(F)cc(F)c3F)n2)n1	8	-6	-2	4	-4
N#Cc1c(NC(=O)CSc2nc(-c3ccco3)cc(C(F)(F)F)n2)sc2c1CCCC2	-10	10	-29	-5	5
CCCCOC(=O)Nc1ccc(C)c(Cl)c1	5	-6	91*	28	-28
O=C(Nc1ccc(Cn2cccn2)cc1)c1ccc(COc2cccc(Br)c2)cc1	-67	68	1	-57	57*

Screening data deposited in PubChem BioAssay by Columbia University Molecular Screening Center.
